# Compounds with a hit are over-represented: about 1.3% of the library has one in this group of screens.
# CIT2 TOR yeast: alters CIT2-GFP fluorescence in TOR pathway yeast screen; S. cerevisiae CIT2-GFP strain, flow cytometry, 3 h; 100 means same as DMSO wells; GFP response vs DMSO, % at 10 µM; 320,000 tested, 0.065% active;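 active = GFP response relative to DMSO above a set limit, near the screen mean plus 3 SD, cut at about 150% in these data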;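 also: ratio of well median GFP fluorescence to mean of DMSO wells on the plate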
# AGP1 TOR yeast: yeast TOR pathway AGP1-GFP modulation. S. cerevisiae AGP1-GFP multiplex flow cytometry, 3 h; GFP as percent of DMSO wells. GFP response vs DMSO, % at 10 µM. 320,000 tested, 0.02% active;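 active = GFP response relative to DMSO above a set limit, near screen average plus 3 SD, cut at about 150% in these data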;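 also: median GFP channel fluorescence of the gated AGP1 strain per well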
# LAP4 TOR yeast: modulators of TOR pathway LAP4-GFP in S. cerevisiae; 320,000 tested, 0.34% active; S. cerevisiae LAP4-GFP multiplex, flow cytometry GFP, 3 h; median GFP as percent of DMSO wells; GFP response vs DMSO, % at 10 µM;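 active = GFP response vs DMSO above a set limit, about the screen mean plus 3 SD, cut at about 150% in these data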
# MEP2 TOR yeast: modulators of TOR pathway MEP2-GFP in S. cerevisiae | 330,000 tested, 0.51% active | GFP response vs DMSO, % at 10 µM | S. cerevisiae MEP2-GFP strain, flow cytometry GFP, 3 h; 100% = DMSO control level;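 active = GFP response versus DMSO above a set limit, roughly screen mean plus 3 SD, cut at about 180% in these data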;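 also: median GFP fluorescence of the barcode-gated MEP2-GFP cells per well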
# Efflux pump inh: inhibitors of Candida antifungal efflux pumps expressed in yeast; S. cerevisiae Candida pump triplex, Nile Red efflux; inhibition, % at 10 µM; 330,000 tested, 0.44% active;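 active = plate passing quality check with inhibition over a set limit, or well fluorescence over plate mean plus 4 SD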;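 also: Nile Red retained in pooled yeast measured as flow cytometry median fluorescence; 0% = buffer negative control and 100% = Enniatin B positive control; higher means more Nile Red kept so more efflux inhibition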
# RPL19A TOR yeast: yeast TOR pathway RPL19A-GFP modulation | 330,000 tested, 0.3% active | percent response vs DMSO, % at 10 µM | S. cerevisiae RPL19A-GFP strain, flow cytometry, 3 h; hits give low values;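 active = percent response vs DMSO below 50%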;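 also: median channel GFP fluorescence of the barcoded RPL19A-GFP strain; ratio of sample median GFP to plate DMSO average so 100% = DMSO; lower means less RPL19A-GFP as with rapamycin TOR inhibition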
# LAP4-GFP pick2: yeast LAP4-GFP modulation, second cherry pick. GFP response vs DMSO, % at 10 µM. 590 tested, 20% active. shares compounds with LAP4 TOR yeast. S. cerevisiae LAP4-GFP strain, flow cytometry GFP, 3 h;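 active = GFP signal as percent of the solvent control above about 150%, meaning raised reporter expression, limit read from the data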;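 also: ratio of well median GFP fluorescence to plate DMSO mean so 100% = DMSO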
# MEP2 cherry2: reconfirmed MEP2-GFP TOR pathway modulator in yeast. shares compounds with LAP4 TOR yeast. S. cerevisiae MEP2-GFP strain, flow cytometry GFP, 3 h. GFP response vs DMSO, % at 10 µM. 590 tested, 10% active. AID 2622;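 active = GFP signal above 150% of the solvent control wells, that is a rise of more than half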;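 also: median channel GFP fluorescence of all gated yeast cells per well; ratio of median GFP to plate DMSO average so 100% = DMSO level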
# RPL19A GFP CP2: reconfirmed modulator of RPL19A-GFP TOR reporter in yeast | shares compounds with LAP4 TOR yeast | S. cerevisiae RPL19A-GFP strain, flow cytometry GFP, 3 h; hits give low values; 100% means same as DMSO wells | GFP response vs DMSO, % at 10 µM | 590 tested, 3% active | AID 2623;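 active = under 65% GFP response relative to DMSO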;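 also: median GFP channel fluorescence per well over the all cells gate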
# CIT2 GFP CP2: second confirmation of modulators of TOR reporter CIT2-GFP in yeast; shares compounds with LAP4 TOR yeast; S. cerevisiae CIT2-GFP strain, flow cytometry GFP, 3 h; DMSO control wells read 100%; GFP response vs DMSO, % at 10 µM; 590 tested, 8% active; AID 2624;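 active = GFP response vs DMSO above about 150%, limit read from the data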;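 also: median green fluorescence per well over all gated yeast cells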
# AGP1 GFP CP2: yeast AGP1-GFP TOR reporter modulation, second cherry pick | percent response vs DMSO, % at 10 µM | shares compounds with LAP4 TOR yeast | 590 tested, under 10 active | S. cerevisiae AGP1-GFP strain, flow cytometry GFP, 3 h;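 active = over 150 percent of DMSO response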;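 also: median GFP channel fluorescence over all cells without mother daughter split; sample median GFP divided by mean DMSO control so 100% equals DMSO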
# s288c autofluor: compound is autofluorescent in yeast s288c cells | 610 tested, under 10 active | shares compounds with LAP4 TOR yeast | fluorescence change (kMESF span) at 33 µM | S. cerevisiae s288c, 520 nm autofluorescence, flow cytometry, 3 h; hits give high values; zero means same as solvent-only cells | AID 2757;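 active = fluorescence span over the dose series, or activity score, above about 33, limit read from the data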
# * marks the source's active call; other numbers are inactive results; . = not tested or not shown; + = active, no number.
SMILES,CIT2 TOR yeast,AGP1 TOR yeast,LAP4 TOR yeast,MEP2 TOR yeast,Efflux pump inh,RPL19A TOR yeast,LAP4-GFP pick2,MEP2 cherry2,RPL19A GFP CP2,CIT2 GFP CP2,AGP1 GFP CP2,others
O=C(COc1c(Br)cc(Br)c2cccnc12)N1CCc2ccccc2C1,102,85,157*,106,0,98,.,.,.,.,.,s288c autofluor=1
O=C1OCCC1Sc1nnc(-c2ccc(Br)cc2)o1 (configuration not stated),105,26,98,174,0,65,99,100,100,110,97,
Cc1ccccc1NC(=O)CC(=O)c1ccccc1,101,94,92,108,0,100,105,111,102,100,100,
Cc1cc(C2CCCCC2)n(O)c(=O)c1,61,84,192*,91,0,100,187*,121,104,74,113,s288c autofluor=0
Cc1ccsc1/C=N/Nc1ncc(Cl)cc1Cl,79,77,300*,110,0,.,.,.,.,.,.,s288c autofluor=1
Cc1ccc(N=c2ssnc2Cl)cc1,81,78,163*,99,0,89,141,117,95,117,96,s288c autofluor=0.8
Cc1cc(C)c2c(c1)/C(=C/C(=O)c1ccc(Br)s1)C(=O)N2,110,113,106,110,0,109,.,.,.,.,.,s288c autofluor=-0.1
O=C(CSc1nnc2ccccn12)NNC(=O)c1cccc(Cl)c1,102,102,98,103,0,102,.,.,.,.,.,
C#CCOCCOCCOCCNc1nc(N2CCN(C(=O)CCCCCCCCCCNC(=O)[C@@H](CCC(=O)O)n3cc(CCCCCN)nn3)CC2)nc(N2CCN(C(=O)CCCCCCCCCCNC(=O)[C@H](CO)n3cc(CCCCCN)nn3)CC2)n1,88,88,138,95,0,93,.,.,.,.,.,
CC1CCN(S(=O)(=O)N2CCCC(C(=O)NCc3ccc(F)cc3)C2)CC1 (configuration not stated),101,18,91,147,0,63,101,101,98,106,100,
CCN1CCN(S(=O)(=O)c2ccc(Cl)c(C(=O)NCc3ccco3)c2)CC1,82,82,95,90,0,85,.,.,.,.,.,
Cc1ccc(NC(=O)c2nc(S(=O)(=O)Cc3ccccc3C)ncc2Cl)cc1C,103,109,111,109,0,101,.,.,.,.,.,
COc1ccc(C2=NN(C(=O)c3ccccc3)C(c3ccc(OC)c(OC)c3)C2)c(OC(C)=O)c1 (configuration not stated),113,83,101,+,0,95,102,105,100,104,99,
O=C(Nc1nnc(-c2ccc3c(c2)CCCC3)o1)c1ccc(Cl)cc1Cl,53,35,84,109,0,56,153*,211*,105,161*,94,s288c autofluor=0.41
Cc1c(NC2=C(Cl)C(=O)N(c3ccccc3)C2=O)c(=O)n(-c2ccccc2)n1C,95,99,143,97,0,97,.,.,.,.,.,s288c autofluor=0.4
COc1cc(/C=C2\CC/C(=C\c3cc(OC)c(O)c(OC)c3)C2=O)cc(OC)c1O,126,105,138,184*,1,98,146,141,111,165*,111,s288c autofluor=2.7
Nn1c(C2CCC2)nc2cc(Cl)ccc2c1=O,112,106,106,122,0,113,.,.,.,.,.,
O=C(CC(=O)c1ccccc1)Nc1ccccc1C(F)(F)F,94,95,87,105,0,98,101,102,101,97,97,
CCOC(=O)N/N=C/c1cc(C)n(-c2cccc3ccccc23)c1C,102,99,103,144,0,103,.,.,.,.,.,
O=C(O)CCC(NC(=O)c1cncc(O)c1)C(=O)O (configuration not stated),102,99,105,99,0,102,.,.,.,.,.,
Cc1ccc(NC(=O)CCc2ccccc2)cc1S(=O)(=O)N1CCOCC1,88,111,151*,109,0,88,101,100,99,102,99,s288c autofluor=0
CCOC(=O)c1c(C)oc2c1c(CN1CCN(C(=O)OCC)CC1)c(O)c1ccccc12,97,105,108,111,0,107,.,.,.,.,.,
CC(=O)n1nc2nc(C)cc(C)c2c1N,102,101,98,101,0,100,.,.,.,.,.,
CC(C)(C)c1ccc(O)c(O)c1,86,96,106,92,0,96,.,.,.,.,.,
O=C1Nc2ccc(Br)cc2/C1=C/C(=O)c1ccc2c(c1)OCO2,92,99,131,86,0,94,.,.,.,.,.,s288c autofluor=-0.4
SMILES,CIT2 TOR yeast,AGP1 TOR yeast,LAP4 TOR yeast,MEP2 TOR yeast,Efflux pump inh,RPL19A TOR yeast,LAP4-GFP pick2,MEP2 cherry2,RPL19A GFP CP2,CIT2 GFP CP2,AGP1 GFP CP2,others
O=S(=O)(c1ccc(C(F)(F)F)cc1)N1CCN(CCc2ccccc2)CC1,98,97,95,100,0,97,.,.,.,.,.,
O=C(/C=C/c1cccc(Cl)c1)c1nc2ccccc2[nH]1,69,76,228*,84,0,79,235*,148,77,142,83,s288c autofluor=2.7
O=C(CN1CCCC1)Nc1cc(C(F)(F)F)ccc1Cl,103,101,96,98,0,94,.,.,.,.,.,
COc1ccc(C(=O)Nn2c(C)nc3ccccc3c2=O)cc1Br,102,96,90,94,0,93,.,.,.,.,.,
Cc1noc(C)c1COc1cccc(C(=O)OCC(=O)NCCN2C(=O)CSC2=O)c1,91,99,105,101,0,102,.,.,.,.,.,
COCCNc1nc(-c2cc(C(=O)Nc3ccccc3)on2)cc(C(C)C)n1,62,70,133,92,0,88,103,102,98,96,101,
Fc1ccc(Nc2nc(-c3cccnc3)cs2)cc1,92,74,102,149,0,59,100,102,102,100,97,
CCCn1c2ccccc2c2cnn(CC(=O)NCCCN3CCCC(C)C3)c(=O)c21 (configuration not stated),106,102,92,101,0,96,.,.,.,.,.,
